14 sequences from publication PMC8384837, “Expanding the binding specificity for RNA recognition by a PUF domain” can be followed below.

Holding throughout (assay): yeast three-hybrid, YBZ-1, SC-Leu-His + 0.5 mM 3-AT, 4 days
Settings in all cases: tags: N-Gal4 AD-HA kept; label: inside an RPR1-promoter hybrid RNA with tandem MS2 sites; ssRNA

In one experiment the target is PUM1 PUF domain R3-DWV (Homo sapiens, UniProt Q14671 828-1176, C935D;R936W;Q939V). In short, it runs like this: (§1)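 The interaction score is the logarithmic change in variant frequency from input to selection. It uses log2, with a pseudocount of 1 for absent variants, and frequencies came from PCR-amplified, Illumina-sequenced repeat regions. The libraries were Pumilio-1 PUF domains randomized at the three base-contacting residues per repeat, co-expressed with matching RNA elements in strain YBZ-1 (LexA–MS2 coat fusion, HIS3 reporter). Plating lasted four days on SC-Leu (input) or SC-Leu-His + 0.5 mM 3-AT (selection).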

The next experiment has as its target PUM1 PUF domain R3-YYR (Homo sapiens, UniProt Q14671 828-1176, C935Y;R936Y;Q939R). In short, it runs like this:
as §1

The target in the next experiment is PUM1 PUF domain R2-NYP (Homo sapiens, UniProt Q14671 828-1176, Q903P). In outline:
as §1

The next experiment addresses PUM1 PUF domain R3-PFD (Homo sapiens, UniProt Q14671 828-1176, C935P;R936F;Q939D). In short, it runs like this: as §1
For a further experiment, the target named is PUM1 PUF domain R5-RRM (Homo sapiens, UniProt Q14671 828-1176, C1007R;Q1011M). In short, it runs like this: as §1
A further experiment concerns the target T1, PUM1 PUF domain R6-AWR (Homo sapiens, UniProt Q14671 828-1176, N1043A;Y1044W;Q1047R).
T1 sequence: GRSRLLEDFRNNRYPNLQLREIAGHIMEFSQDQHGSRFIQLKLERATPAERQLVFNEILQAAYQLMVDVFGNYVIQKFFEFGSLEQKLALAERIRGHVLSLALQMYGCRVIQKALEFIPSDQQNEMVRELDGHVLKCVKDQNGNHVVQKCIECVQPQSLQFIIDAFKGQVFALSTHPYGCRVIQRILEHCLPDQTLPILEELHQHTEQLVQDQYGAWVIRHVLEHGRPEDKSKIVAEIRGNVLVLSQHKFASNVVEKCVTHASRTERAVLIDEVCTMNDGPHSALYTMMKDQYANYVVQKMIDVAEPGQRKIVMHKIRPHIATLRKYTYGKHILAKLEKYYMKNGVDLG
In outline: as §1

Another experiment has as its target PUM1 PUF domain R8-MYF (Homo sapiens, UniProt Q14671 828-1176, N1122M;Q1126F). In short, it runs like this:
as §1

The next experiment deals with PUM1 PUF domain R3-GCK (Homo sapiens, UniProt Q14671 828-1176, C935G;R936C;Q939K). In short, it runs like this: as §1
A further experiment has as its target PUM1 PUF domain R3-SRK (Homo sapiens, UniProt Q14671 828-1176, C935S;Q939K). In outline: as §1
The target of a further experiment is PUM1 PUF domain R7-LMF (Homo sapiens, UniProt Q14671 828-1176, S1079L;N1080M;E1083F). In outline: as §1
The next experiment concerns the target PUM1 PUF domain R4-ANA (Homo sapiens, UniProt Q14671 828-1176, N971A;H972N;Q975A). In short, it runs like this:
as §1

A further experiment concerns the target PUM1 PUF domain R5-KKD (Homo sapiens, UniProt Q14671 828-1176, C1007K;R1008K;Q1011D). In outline:
as §1

Another experiment has as its target PUM1 PUF domain R4-GND (Homo sapiens, UniProt Q14671 828-1176, N971G;H972N;Q975D). In short, it runs like this: as §1
The target of the next experiment is PUM1 PUF domain R2-LPC (Homo sapiens, UniProt Q14671 828-1176, N899L;Y900P;Q903C). In outline:
as §1

Another experiment has as its target PUM1 PUF domain R2-KVA (Homo sapiens, UniProt Q14671 828-1176, N899K;Y900V;Q903A). In short, it runs like this:
as §1

In the next experiment the target is PUM1 PUF domain R2-RRT (Homo sapiens, UniProt Q14671 828-1176, N899R;Y900R;Q903T). In outline:
as §1

In another experiment the target is PUM1 PUF domain R2-MVW (Homo sapiens, UniProt Q14671 828-1176, N899M;Y900V;Q903W). In short, it runs like this: as §1
For a further experiment, the target named is PUM1 PUF domain R2-KLS (Homo sapiens, UniProt Q14671 828-1176, N899K;Y900L;Q903S). In short, it runs like this:
as §1

For another experiment, the target named is PUM1 PUF domain R5-SQA (Homo sapiens, UniProt Q14671 828-1176, C1007S;R1008Q;Q1011A). In short, it runs like this: as §1
The next experiment concerns the target PUM1 PUF domain R1-NFS (Homo sapiens, UniProt Q14671 828-1176, S863N;R864F;Q867S). In short, it runs like this: as §1

PUM1 PUF domain R3-GCK, sequence (Q14671 828-1176 C935G/R936C/Q939K): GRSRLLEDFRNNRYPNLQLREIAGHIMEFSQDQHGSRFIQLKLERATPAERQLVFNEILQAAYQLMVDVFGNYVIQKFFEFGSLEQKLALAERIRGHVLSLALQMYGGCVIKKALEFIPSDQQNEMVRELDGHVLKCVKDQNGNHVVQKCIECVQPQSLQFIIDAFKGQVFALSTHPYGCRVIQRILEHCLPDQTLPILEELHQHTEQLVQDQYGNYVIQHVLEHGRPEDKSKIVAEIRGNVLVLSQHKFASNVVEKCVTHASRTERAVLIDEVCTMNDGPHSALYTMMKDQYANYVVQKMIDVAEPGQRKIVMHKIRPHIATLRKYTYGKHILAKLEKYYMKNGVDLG
PUM1 PUF domain R3-DWV, sequence (Q14671 828-1176 C935D/R936W/Q939V): as the sequence (Q14671 828-1176 C935G/R936C/Q939K) above, with G108D, C109W, K112V counted along it
PUM1 PUF domain R3-YYR, sequence (Q14671 828-1176 C935Y/R936Y/Q939R): as the sequence (Q14671 828-1176 C935G/R936C/Q939K) above, with G108Y, C109Y, K112R counted along it
PUM1 PUF domain R2-NYP, sequence (Q14671 828-1176 Q903P): as the sequence (Q14671 828-1176 C935G/R936C/Q939K) above, with Q76P, G108C, C109R, K112Q counted along it
PUM1 PUF domain R1-NFS, sequence (Q14671 828-1176 S863N/R864F/Q867S): as the sequence (Q14671 828-1176 C935G/R936C/Q939K) above, with S36N, R37F, Q40S, G108C, C109R, K112Q counted along it
PUM1 PUF domain R8-MYF, sequence (Q14671 828-1176 N1122M/Q1126F): as the sequence (Q14671 828-1176 C935G/R936C/Q939K) above, with G108C, C109R, K112Q, N295M, Q299F counted along it
PUM1 PUF domain R2-KVA, sequence (Q14671 828-1176 N899K/Y900V/Q903A): as the sequence (Q14671 828-1176 C935G/R936C/Q939K) above, with N72K, Y73V, Q76A, G108C, C109R, K112Q counted along it
PUM1 PUF domain R5-SQA, sequence (Q14671 828-1176 C1007S/R1008Q/Q1011A): as the sequence (Q14671 828-1176 C935G/R936C/Q939K) above, with G108C, C109R, K112Q, C180S, R181Q, Q184A counted along it
PUM1 PUF domain R7-LMF, sequence (Q14671 828-1176 S1079L/N1080M/E1083F): as the sequence (Q14671 828-1176 C935G/R936C/Q939K) above, with G108C, C109R, K112Q, S252L, N253M, E256F counted along it
PUM1 PUF domain R2-LPC, sequence (Q14671 828-1176 N899L/Y900P/Q903C): as the sequence (Q14671 828-1176 C935G/R936C/Q939K) above, with N72L, Y73P, Q76C, G108C, C109R, K112Q counted along it

For “GGCUAGAACUAGUGGAUCCCCCGGCGCCCGGCGGCUCGAGCCCGGGUAAGUGUAAAUAGUCUGCAUGCCGCCGGGCGCCAUGCCUGCAGGUCGACUCUAGAAAACAUG”, the binding signal with PUM1 PUF domain R3-DWV is 2.15 log2 enrichment (interaction score); with PUM1 PUF domain R3-YYR, 3.94 log2 enrichment (interaction score); in the experiment with PUM1 PUF domain R2-NYP it was 4.08 log2 enrichment (interaction score); with PUM1 PUF domain R3-PFD, 5.31 log2 enrichment (interaction score); with PUM1 PUF domain R5-RRM, 2.27 log2 enrichment (interaction score); in the experiment with PUM1 PUF domain R6-AWR, 5.74 log2 enrichment (interaction score).
Consider “GGCUAGAACUAGUGGAUCCCCCGGCGCCCGGCGGCUCGAGCCCGGGUAAGCGUAAAUAGUCUGCAUGCCGCCGGGCGCCAUGCCUGCAGGUCGACUCUAGAAAACAUG”, for which the binding signal with PUM1 PUF domain R8-MYF is 2.53 log2 enrichment (interaction score).
As to “GGCUAGAACUAGUGGAUCCCCCGGCGCCCGGCGGCUCGAGCCCGGGUAAGUGUAAUUAGUCUGCAUGCCGCCGGGCGCCAUGCCUGCAGGUCGACUCUAGAAAACAUG”, the values for the binding signal with PUM1 PUF domain R3-GCK, in the experiment with PUM1 PUF domain R3-PFD and with PUM1 PUF domain R3-SRK were 2.81 log2 enrichment (interaction score), 4.25 log2 enrichment (interaction score) and 2.4 log2 enrichment (interaction score), respectively.
For “GGCUAGAACUAGUGGAUCCCCCGGCGCCCGGCGGCUCGAGCCCGGGUAAGUGUUAAUAGUCUGCAUGCCGCCGGGCGCCAUGCCUGCAGGUCGACUCUAGAAAACAUG”, the binding signal with PUM1 PUF domain R5-RRM is 4.73 log2 enrichment (interaction score).
Turning to “GGCUAGAACUAGUGGAUCCCCCGGCGCCCGGCGGCUCGAGCCCGGGUAAGUUUAAAUAGUCUGCAUGCCGCCGGGCGCCAUGCCUGCAGGUCGACUCUAGAAAACAUG”, the binding signal with PUM1 PUF domain R7-LMF is 3.84 log2 enrichment (interaction score).
Consider “GGCUAGAACUAGUGGAUCCCCCGGCGCCCGGCGGCUCGAGCCCGGGUAAGUGUACAUAGUCUGCAUGCCGCCGGGCGCCAUGCCUGCAGGUCGACUCUAGAAAACAUG”, for which the binding signal in the experiment with PUM1 PUF domain R4-ANA was 2.08 log2 enrichment (interaction score).
“GGCUAGAACUAGUGGAUCCCCCGGCGCCCGGCGGCUCGAGCCCGGGUAAGUGUAACUAGUCUGCAUGCCGCCGGGCGCCAUGCCUGCAGGUCGACUCUAGAAAACAUG”: in the experiment with PUM1 PUF domain R3-YYR, the binding signal was 2.31 log2 enrichment (interaction score).
For the sequence “GGCUAGAACUAGUGGAUCCCCCGGCGCCCGGCGGCUCGAGCCCGGGUAAGUGUCAAUAGUCUGCAUGCCGCCGGGCGCCAUGCCUGCAGGUCGACUCUAGAAAACAUG”, the binding signal is 4.35 log2 enrichment (interaction score) with PUM1 PUF domain R5-RRM and 3.56 log2 enrichment (interaction score) with PUM1 PUF domain R5-KKD.
Consider “GGCUAGAACUAGUGGAUCCCCCGGCGCCCGGCGGCUCGAGCCCGGGUAAGUGUAUAUAGUCUGCAUGCCGCCGGGCGCCAUGCCUGCAGGUCGACUCUAGAAAACAUG”, for which the binding signal is 3.28 log2 enrichment (interaction score) with PUM1 PUF domain R4-ANA and 3.04 log2 enrichment (interaction score) with PUM1 PUF domain R4-GND.
As for “GGCUAGAACUAGUGGAUCCCCCGGCGCCCGGCGGCUCGAGCCCGGGUAAGUGCAAAUAGUCUGCAUGCCGCCGGGCGCCAUGCCUGCAGGUCGACUCUAGAAAACAUG”, the binding signal in the experiment with PUM1 PUF domain R6-AWR is 2.34 log2 enrichment (interaction score).
“GGCUAGAACUAGUGGAUCCCCCGGCGCCCGGCGGCUCGAGCCCGGGUAAGUGUAAAGAGUCUGCAUGCCGCCGGGCGCCAUGCCUGCAGGUCGACUCUAGAAAACAUG”: the binding signal with PUM1 PUF domain R2-LPC was 3.13 log2 enrichment (interaction score); in the experiment with PUM1 PUF domain R2-KVA it was 3.4 log2 enrichment (interaction score); with PUM1 PUF domain R2-RRT, 2.91 log2 enrichment (interaction score); in the experiment with PUM1 PUF domain R2-MVW, 3.45 log2 enrichment (interaction score); in the experiment with PUM1 PUF domain R2-KLS, 2.37 log2 enrichment (interaction score).
On to “GGCUAGAACUAGUGGAUCCCCCGGCGCCCGGCGGCUCGAGCCCGGGUAAGUGUAAGUAGUCUGCAUGCCGCCGGGCGCCAUGCCUGCAGGUCGACUCUAGAAAACAUG”, for which the results for the binding signal with PUM1 PUF domain R3-DWV and with PUM1 PUF domain R3-GCK were 3.22 log2 enrichment (interaction score) and 2.22 log2 enrichment (interaction score), respectively.
Turning to “GGCUAGAACUAGUGGAUCCCCCGGCGCCCGGCGGCUCGAGCCCGGGUAAGUGUGAAUAGUCUGCAUGCCGCCGGGCGCCAUGCCUGCAGGUCGACUCUAGAAAACAUG”, the values for the binding signal in the experiment with PUM1 PUF domain R5-SQA and in the experiment with PUM1 PUF domain R5-RRM were 3.09 log2 enrichment (interaction score) and 1.28 log2 enrichment (interaction score), respectively.
On to “GGCUAGAACUAGUGGAUCCCCCGGCGCCCGGCGGCUCGAGCCCGGGUAAGUGUAAAUUGUCUGCAUGCCGCCGGGCGCCAUGCCUGCAGGUCGACUCUAGAAAACAUG”, for which the binding signal with PUM1 PUF domain R1-NFS was 7.9 log2 enrichment (interaction score).
